# Measurements published in PubChem BioAssay (NCATS).
# “And” between values parts separate entries of the source, which are not always exact repeats. Equal entries are not always repeated. Records with an inconclusive call do not appear. A call without a number means that no potency is given here. The source made the active and inactive calls. Unless noted, calls follow the shape of the dose curve; as a rule, active = well fitted curve in the direction sought with a large enough effect; inconclusive = small, poorly fitted or top-dose-only effect, or another doubt; inactive = no such curve, though single readings can be large; an effect the other way counts as inactive or inconclusive.
# Key:
# [1] = qHTS to identify inhibitors of the type 1 interferon - major histocompatibility complex class I in skeletal muscle: primary screen against the NCATS Mechanism Interrogation Plate v5.0 (MIPE) Libary (AID 1347411); also: nearly all actives have a fitted effect of over 65% in size; also: potency is read from the fitted curve at half-maximal effect
# Outline: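 Cells were genome-edited human myoblasts carrying a HiBit tag on endogenous HLA-B. They were treated with IFN-beta (4.0 ng/ml) and titrated compounds (top 46 uM) for 24 hrs before lytic HiBiT detection.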
# [2] = Primary qHTS for inhibitors of nuclear receptor binding SET domain protein 2 (NSD2) in an isogenic RCH-ACV NSD2 p.E1099K mutant (9B) (AID 1645876); also: nearly all actives have a fitted effect of over 70% in size; also: potency is read from the fitted curve at half-maximal effect
# [3] = Primary qHTS for inhibitors of nuclear receptor binding SET domain protein 2 (NSD2) in an RCH-ACV wild type WT cells (2C) (AID 1645877); also: nearly all actives have a fitted effect of over 70% in size; also: potency is read from the fitted curve at half-maximal effect
# [4] = target: Glutathione peroxidase 1 (Homo sapiens) (UniProt P07203); test: Primary qHTS Assay for Inhibitors of Recombinant Selenoprotein Glutathione Peroxidase 1 (GPX1) (AID 1845191); also: nearly all actives have a fitted effect of over 65% in size; also: potency is read from the fitted curve at half-maximal effect
# Glutathione peroxidase 1 (Homo sapiens), sequence (P07203 whole entry, looked up): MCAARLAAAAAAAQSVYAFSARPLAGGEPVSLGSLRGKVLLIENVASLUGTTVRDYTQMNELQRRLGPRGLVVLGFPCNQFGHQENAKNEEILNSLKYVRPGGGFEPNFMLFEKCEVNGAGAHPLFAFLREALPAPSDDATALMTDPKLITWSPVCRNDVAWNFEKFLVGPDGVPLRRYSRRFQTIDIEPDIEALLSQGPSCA
# Outline: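 Recombinant GPX1 (10 nM final) was preincubated with compound for 30 min at room temperature, then reacted with 1 mM GSH, 0.5 mM CHP, 0.5 mM NADPH and 100 nM glutathione reductase; NADPH fluorescence (340/450 nm) was read at 0 and 15 min.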
# [5] = target: Phospholipid hydroperoxide glutathione peroxidase GPX4 (Homo sapiens) (UniProt P36969); test: Primary qHTS Assay for Inhibitors of Recombinant Selenoprotein Glutathione Peroxidase 4 (GPX4) (AID 1845192); conditions: outcome: dose series up to 50 µM unless noted; also: nearly all actives have a fitted effect of over 65% in size; also: potency is read from the fitted curve at half-maximal effect
# Phospholipid hydroperoxide glutathione peroxidase GPX4 (Homo sapiens), sequence (P36969 whole entry, looked up): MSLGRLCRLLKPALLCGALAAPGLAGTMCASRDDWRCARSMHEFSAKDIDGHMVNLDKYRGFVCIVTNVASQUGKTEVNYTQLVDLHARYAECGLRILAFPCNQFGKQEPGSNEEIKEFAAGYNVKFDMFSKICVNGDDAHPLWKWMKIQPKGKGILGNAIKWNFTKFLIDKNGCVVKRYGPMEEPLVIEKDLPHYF
# Outline: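 GR-coupled readout: 100 nM GR, 1 mM GSH, 0.5 mM NADPH; NADPH fluorescence (ex 340/em 450 nm) read at t=0 and after 15 min RT. GPX4 200 nM, preincubated 30 min with compound; substrate 0.5 mM CHP.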
# [6] = qHTS drug screen for cell cycle checkpoint inhibitors in PARPi-resistant BRCA-mutant ovarian cancer cell lines. (AID 1963452; calls by dose curve); conditions: PEO1/OlaR viability, CellTiter-Glo luminescence, 96 h, stronger effect = lower value
# Outline: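 PEO1, PEO4 and PEO1/OlaR ovarian cancer cells, 600 per well, exposed 96 h at 37C to a dilution series. Viability read by CellTiter-Glo luminescence, normalized to DMSO and empty wells; activity summarized as Z-AUC.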
# [7] = NCATS anti-infectives library activity on HEK293 viability as a counter-qHTS vs the C. elegans viability qHTS (AID 1745854);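 also: HEK293 cells exposed to compounds for 24 hr before the viability read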
# Outline: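 Cytotoxicity in human HEK293 cells is measured by ATP-dependent CellTiter-Glo luminescence following a 24 hr incubation with titrated library compounds at 37C. Top final concentration is 41.7 uM.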
# [8] = target: Cytochrome P450 2C9 (Homo sapiens) (UniProt P11712); test: Cytochrome P450 family 2 subfamily C member 9 (CYP2C9) small molecule antagonists: luciferase biochemical (cell-free) qHTS assay (AID 1645842; active = well fitted curve in the direction sought with a large enough effect in the repeat runs; an effect the other way counts as inactive or inconclusive; also: nearly all actives have a fitted effect of over 55% in size)
# Cytochrome P450 2C9 (Homo sapiens), sequence (P11712 whole entry, looked up): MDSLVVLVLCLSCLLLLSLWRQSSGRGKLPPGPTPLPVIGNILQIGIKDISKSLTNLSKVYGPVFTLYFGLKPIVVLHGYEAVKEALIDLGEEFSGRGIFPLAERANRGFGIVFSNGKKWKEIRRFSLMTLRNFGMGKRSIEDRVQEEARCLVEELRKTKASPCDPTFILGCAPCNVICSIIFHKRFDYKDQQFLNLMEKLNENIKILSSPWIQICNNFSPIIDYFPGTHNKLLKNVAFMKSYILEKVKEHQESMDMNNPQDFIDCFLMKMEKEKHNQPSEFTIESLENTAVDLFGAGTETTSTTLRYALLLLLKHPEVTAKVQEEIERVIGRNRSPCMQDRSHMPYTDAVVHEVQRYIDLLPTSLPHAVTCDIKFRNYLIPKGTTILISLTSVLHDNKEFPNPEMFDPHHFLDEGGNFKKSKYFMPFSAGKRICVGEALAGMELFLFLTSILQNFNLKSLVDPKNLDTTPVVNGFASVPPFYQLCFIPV
# Outline: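 Luminescence, after 20 min with luciferin detection reagent, reflected CYP2C9 turnover during a 1 h NADPH-driven reaction at 37C. Enzyme-substrate mix contained 0.4% bovine serum albumin and was preincubated with compound 10 min at room temperature.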
# [9] = NCATS anti-infectives library activity on the primary C. elegans qHTS viability assay (AID 1745855; calls by dose curve)
# Outline: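 Viability is taken from GFP fluorescence of PE254-GFP-FLuc C. elegans imaged by laser cytometry over 7 days. Ten L1 worms per well grow at 21 °C on TOP10 E. coli capsules with titrated compound; levamisole marks toxicity.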
# [10] = target: ATP-dependent 6-phosphofructokinase (Trypanosoma brucei brucei) (UniProt O15648); test: qHTS Assay to Find Inhibitors of T. brucei phosphofructokinase: hit validation (AID 492961);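 also: luminescence reports ADP formed as PFK phosphorylates fructose-6-phosphate with ATP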
# ATP-dependent 6-phosphofructokinase (Trypanosoma brucei brucei), sequence (O15648 whole entry, looked up): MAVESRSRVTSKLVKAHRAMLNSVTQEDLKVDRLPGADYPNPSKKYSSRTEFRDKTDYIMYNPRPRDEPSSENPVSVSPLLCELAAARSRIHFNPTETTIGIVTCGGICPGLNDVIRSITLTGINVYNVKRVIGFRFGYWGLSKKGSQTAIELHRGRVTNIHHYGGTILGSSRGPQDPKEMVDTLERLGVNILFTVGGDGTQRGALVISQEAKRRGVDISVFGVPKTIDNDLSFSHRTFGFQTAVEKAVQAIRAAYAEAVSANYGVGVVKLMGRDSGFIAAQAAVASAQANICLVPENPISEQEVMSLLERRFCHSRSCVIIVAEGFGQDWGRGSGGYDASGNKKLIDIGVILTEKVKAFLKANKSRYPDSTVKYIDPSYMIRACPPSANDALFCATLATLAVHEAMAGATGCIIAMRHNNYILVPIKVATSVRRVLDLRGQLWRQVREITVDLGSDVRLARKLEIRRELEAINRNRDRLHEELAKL
# Outline: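 PFK 1.25 nM, F6P 0.5 mM, ATP 0.1 mM, MgCl2 5 mM, 0.1 M TEA pH 8.0, Tween20 0.01%, BSA 0.1%; 45 min RT. ADP-Glo two-step detection, luminescence. qHTS titration; curve fitting with curve-class categorization.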
# [11] = target: Luciferin 4-monooxygenase (Photinus pyralis) (UniProt P08659); test: Biochemical firefly luciferase enzyme assay for NPC (AID 624030); also: nearly all actives have a fitted effect of over 70% in size; also: potency is read from the fitted curve at half-maximal effect
# Luciferin 4-monooxygenase (Photinus pyralis), sequence (P08659 whole entry, looked up): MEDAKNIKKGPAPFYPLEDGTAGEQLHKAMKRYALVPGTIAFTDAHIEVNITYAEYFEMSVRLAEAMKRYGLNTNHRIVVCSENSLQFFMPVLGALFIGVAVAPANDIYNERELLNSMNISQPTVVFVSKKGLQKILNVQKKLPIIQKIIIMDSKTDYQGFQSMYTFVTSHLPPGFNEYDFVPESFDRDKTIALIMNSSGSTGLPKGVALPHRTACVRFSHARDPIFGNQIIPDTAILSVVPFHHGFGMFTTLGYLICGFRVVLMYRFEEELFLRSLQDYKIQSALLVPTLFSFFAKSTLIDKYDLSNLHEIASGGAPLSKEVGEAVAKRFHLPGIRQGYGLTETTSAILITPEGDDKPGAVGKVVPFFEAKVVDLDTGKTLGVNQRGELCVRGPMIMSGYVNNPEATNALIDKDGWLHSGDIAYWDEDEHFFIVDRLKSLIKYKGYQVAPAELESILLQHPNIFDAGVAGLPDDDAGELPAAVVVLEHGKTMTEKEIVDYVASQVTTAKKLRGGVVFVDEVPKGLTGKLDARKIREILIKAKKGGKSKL
# Outline: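 Counter-screen for direct inhibition of the luciferase enzyme by approved-drug library compounds, run at 10 nM enzyme in 50 mM Tris acetate (final). Luminescence was read within 5 min of enzyme-buffer addition and normalized to PTC124 versus DMSO (0%).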
# [12] = qHTS profiling for inhibitors of Plasmodium falciparum proliferation (AID 504749); also: nearly all actives have a fitted effect of over 60% in size; conditions: P. falciparum in erythrocytes, SYBR Green DNA, 72 h; at 28.7 µM (top of the series); parasite line A
# Outline: (§1)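 P. falciparum-infected erythrocytes (0.3% parasitemia, 2.5% hematocrit final) were exposed to compounds for 72 h at 37 C in 5% CO2, then lysed with SYBR Green buffer overnight at room temperature; parasite DNA fluorescence was normalized to artemisinin and DMSO controls.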
# ATS189 = test: as above; conditions: P. falciparum in erythrocytes, SYBR Green DNA, 72 h; series mostly up to 28.7 µM
# Outline: as §1
# CP192 = test: as above; conditions: P. falciparum in erythrocytes, SYBR Green DNA, 72 h; series mostly up to 28.7 µM
# Outline: as §1
# CP291 = test: as above; conditions: P. falciparum in erythrocytes, SYBR Green DNA, 72 h; series mostly up to 28.7 µM
# Outline: as §1
# TAB113 = test: as above; conditions: P. falciparum in erythrocytes, SYBR Green DNA, 72 h; series mostly up to 28.7 µM
# Outline: as §1
# [13] = measured here: PEO1 parental Z-AUC
smiles,measurement,setting,value
Cn1ncc(NC(=O)c2nc(-c3c(F)cccc3F)sc2N)c1N1CC[C@@H](N)[C@H](F)CC1,Potency,[1],inactive
same,Potency,[2],inactive
same,Potency,[3],inactive
same,Potency,[4],inactive
same,Potency,[5],inactive
same,Z-AUC,[6],0.883 (inactive)
same,Z-AUC,[6]; [13],0.956
same,Z-AUC,[6]; measured here: PEO4 Z-AUC,0.537
CN1C(N)=N[C@](C)(c2cc(NC(=O)c3ccc(F)cn3)ccc2F)CS1(=O)=O,Potency,[1],inactive
same,Potency,[2],inactive
same,Potency,[3],inactive
same,Potency,[7],inactive
same,Potency,[4],inactive
same,Potency,[5],inactive
same,Z-AUC,[6],1.51 (inactive)
same,Z-AUC,[6]; [13],0.477
same,Z-AUC,[6]; measured here: PEO4 Z-AUC,0.848
CNC(=O)[C@@H](NC(=O)[C@H](CC(C)C)[C@H](O)C(=O)NO)C(C)(C)C,Potency,[1],inactive
same,Potency,[2],18.6 µM (active)
same,Potency,[3],13.2 µM (active)
same,Potency,[7],inactive
same,Potency,[4],inactive
same,Potency,[5],inactive
same,Z-AUC,[6],1.14 (inactive)
same,Z-AUC,[6]; [13],0.454
same,Z-AUC,[6]; measured here: PEO4 Z-AUC,0.976
CC(C)=CCC[C@](C)(O[C@@H]1O[C@H](CO[C@@H]2O[C@H](CO)[C@@H](O)[C@H](O)[C@H]2O)[C@@H](O)[C@H](O)[C@H]1O)[C@H]1CC[C@]2(C)[C@@H]1[C@H](O)C[C@@H]1[C@@]3(C)CC[C@H](O[C@@H]4O[C@H](CO)[C@@H](O)[C@H](O)[C@H]4O[C@@H]4O[C@H](CO)[C@@H](O)[C@H](O)[C@H]4O)C(C)(C)[C@@H]3CC[C@]12C,Potency,[1],inactive
same,Potency,[2],inactive
same,Potency,[3],inactive
same,Potency,[7],inactive
same,Potency,[4],inactive
same,Potency,[5],inactive
same,Z-AUC,[6],1.47 (inactive)
same,Z-AUC,[6]; [13],1.48
same,Z-AUC,[6]; measured here: PEO4 Z-AUC,1.64
CC#Cc1cncc(-c2ccc3c(c2)[C@@]2(N=C(C)C(N)=N2)C2(CCC(OC)CC2)C3)c1 (some centres not stated),Potency,[1],inactive
same,Potency,[2],inactive
same,Potency,[3],inactive
same,Potency,[7],inactive
same,Potency,[4],inactive
same,Potency,[5],inactive
same,Z-AUC,[6],1.27 (inactive)
same,Z-AUC,[6]; [13],0.521
same,Z-AUC,[6]; measured here: PEO4 Z-AUC,0.345
Nc1nccc(-c2c(-c3ccc(F)cc3)ncn2C2CCN(Cc3ccon3)CC2)n1,Potency,[1],inactive
same,Potency,[2],7.42 µM (active)
same,Potency,[3],7.42 µM (active)
same,Potency,[4],inactive
same,Potency,[5],inactive
C[C@H](Nc1nc(N[C@H](C)C(F)(F)F)nc(-c2cccc(Cl)n2)n1)C(F)(F)F,Potency,[1],inactive
same,Potency,[2],inactive
same,Potency,[3],inactive
same,Potency,[4],inactive
same,Potency,[5],inactive
same,Z-AUC,[6],-0.138 (inactive)
same,Z-AUC,[6]; [13],0.592
same,Z-AUC,[6]; measured here: PEO4 Z-AUC,0.804
C/C(=N\NC(=O)c1cccc(S(=O)(=O)N2CCOCC2)c1)c1cc(Cl)ccc1O,Potency,[1],inactive
same,Potency,[2],2.09 µM (active)
same,Potency,[3],2.09 µM (active)
same,Potency,[4],inactive
same,Potency,[5],inactive
Nc1nc(F)nc2c1ncn2C1OC(COP(=O)(O)O)C(O)C1O (configuration not stated),Potency,[1],inactive
same,Potency,[2],2.95 µM (active)
Cn1cc(/C=C2\C(=O)Nc3cccnc32)c2ccccc21,Potency,[1],29.4 µM (active)
same,Potency,[8],inactive
same,Potency,[2],5.25 µM (active)
same,Potency,[3],8.33 µM (active)
same,Potency,[4],inactive
same,Potency,[5],inactive
same,Z-AUC,[6],1.01 (inactive)
same,Z-AUC,[6]; [13],0.388
same,Z-AUC,[6]; measured here: PEO4 Z-AUC,-0.377
COC(=O)c1ccc([C@H]2c3[nH]c4ccccc4c3C[C@H](C(=O)OC)N2C(=O)CCl)cc1,Potency,[1],0.829 µM (active)
same,Potency,[2],0.148 µM (active)
same,Potency,[3],0.148 µM (active)
same,Potency,[4],inactive
same,Potency,[5],inactive
same,Z-AUC,[6],-1.5 (inactive)
same,Z-AUC,[6]; [13],0.403
same,Z-AUC,[6]; measured here: PEO4 Z-AUC,-0.118
COc1ccnc2[nH]cc(C(=O)C(=O)N3CCN(C(=O)c4ccccc4)C[C@H]3C)c12,Potency,[1],inactive
same,Potency,[2],inactive
same,Potency,[3],inactive
same,Potency,[7],inactive
same,Potency,[9],inactive
same,Potency,[4],inactive
same,Potency,[5],inactive
same,Z-AUC,[6],1.3 (inactive)
same,Z-AUC,[6]; [13],1.05
same,Z-AUC,[6]; measured here: PEO4 Z-AUC,1.31
c1ccc(CNCc2ccc(CN3CCCNCCNCCCNCC3)cc2)nc1,Potency,[1],inactive
same,Potency,[2],inactive
same,Potency,[3],inactive
same,Potency,[7],inactive
same,Potency,[4],inactive
same,Potency,[5],inactive
same,Z-AUC,[6],1.17 (inactive)
same,Z-AUC,[6]; [13],1.27
same,Z-AUC,[6]; measured here: PEO4 Z-AUC,1.11
Cc1cc(C)c(S(=O)(=O)N(CCc2cccc(Br)c2)Cc2ccc(-c3cccc(S(C)(=O)=O)c3)cc2)c(C)c1,Potency,[1],inactive
same,Potency,[2],inactive
same,Potency,[3],inactive
same,Potency,[4],inactive
same,Potency,[5],inactive
same,Z-AUC,[6],0.662 (inactive)
same,Z-AUC,[6]; [13],0.747
same,Z-AUC,[6]; measured here: PEO4 Z-AUC,0.467
CC(/C=C1\SC(=S)N(CC(=O)O)C1=O)=C\c1ccccc1,outcome,[10],inactive
same,Potency,[11],6.42 µM (active)
same,Potency,[1],inactive
same,Potency,[2],inactive
same,Potency,[3],inactive
same,Potency,[4],7.28 µM (active) and 3.21 µM (active)
same,Potency,[5],12.8 µM (active) and 12.6 µM (active)
same,Z-AUC,[6],1.25 (inactive)
same,Z-AUC,[6]; [13],1.33
same,Z-AUC,[6]; measured here: PEO4 Z-AUC,1.77
same,"activity, negative = inhibition",[12],-3.63% (inactive)
same,Potency,ATS189,inactive
same,Potency,CP192,inactive
same,Potency,CP291,inactive
same,Potency,TAB113,inactive
NC1=N[C@@]2(c3cc(NC(=O)c4ccc(F)cn4)ccc3F)COC[C@H]2CS1,Potency,[1],inactive
same,Potency,[2],inactive
same,Potency,[3],inactive
same,Potency,[7],inactive
same,Potency,[4],inactive
same,Potency,[5],inactive
same,Z-AUC,[6],1.41 (inactive)
same,Z-AUC,[6]; [13],0.672
same,Z-AUC,[6]; measured here: PEO4 Z-AUC,0.598
COC[C@@H](c1ccc(C(F)(F)F)cc1)N1CCN(C2(C)CCN(C(=O)c3c(C)ncnc3C)CC2)C[C@@H]1C,Potency,[11],inactive
same,Potency,[1],inactive
same,Potency,[2],inactive
same,Potency,[3],inactive
same,Potency,[7],inactive
same,Potency,[4],inactive
same,Potency,[5],inactive
same,Z-AUC,[6],1.18 (inactive)
same,Z-AUC,[6]; [13],1.03
same,Z-AUC,[6]; measured here: PEO4 Z-AUC,0.78
